# Reference: the OligoGym collection
# Target: RSPH9
# Assay: pooled miR-30 sensor sort-seq; sequence = guide strand
# Conditions: shRNA
row,Sequence,sensor-assay potency score (higher = more potent)
1,TAGCTCAACAGGCTCCCTGAAA,-1.11
2,TAGCCATAGTTCTTGGTGCGGG,-0.956
3,TCTTATTCTTTAGCTCAACAGG,-1.48
4,TTATTCTTTAGCTCAACAGGCT,-0.377
5,TATTTCTTCTTCAAAGACTTTT,-0.914
6,TTGATCTGGACCACTATTTCTT,-0.0516
7,TTTGGGAATGTCATGCTCCAAG,-0.888

# Target: RTF1
# Assay: as above
# Conditions: shRNA
row,Sequence,sensor-assay potency score (higher = more potent)
1,TACTTTGAACAGATCTTCTGAG,0.376
2,TTGAGATTTCTTGTCTAGTTTC,-0.921
3,TTCGTTTTTCTCGCTCTGCTTT,-0.471
4,TTCTTGATTTCAAATCTTCTTT,-0.27
5,TACAATCTCTTCAATGTCCTGA,0.771
6,TTGAGACAAACTCTAAACGGAA,-0.778
7,TTTGAGACAAACTCTAAACGGA,0.185
8,TTTTTCTTGATTTCAAATCTTC,-0.239
9,TTCATCATCAGAGTAGACCTCA,0.818
10,TTTCTCTGTCATCTGTTCCAGA,-0.00304
11,ATTGATTTCATCTAGAGTGGGC,0.501

# Target: RTN4
# Assay: as above
# Conditions: shRNA
row,Sequence,sensor-assay potency score (higher = more potent)
1,TATTACTAACTAACTTCTCTTC,-0.121
2,TTTCTGAAGTAGGATCTCCTAA,-0.155
3,TTCTAGGTCAGTATATTCCCTG,-0.784
4,TTTCTGAAGACACAACTTCATC,-1.21
5,TAACTAACTTCTCTTCTTCATC,-0.896
6,TAAAGATCTAACAACGATCTGT,0.175
7,TTTCTGAGTATTCTAATTCTGA,-0.686
8,TATCTGTTGTGACATAATCTGT,-0.595
9,TTGTGACATAATCTGTCTCAGA,-1.04
10,TAAATCTCTATCTATGAGTAGA,-0.547
11,TTTTGTGTTATCTAAACTGAGC,-0.981
12,TTCACTTTCACATGCTTCCTGT,-0.0605

# Target: RTTN
# Assay: as above
# Conditions: shRNA
row,Sequence,sensor-assay potency score (higher = more potent)
1,TTGTATTTGCTCATCTCTGTTA,-0.347
2,TTAATAACCAGCTCTCTTCTGT,0.265
3,TTTAATAACACCATCCTCCTTT,0.89
4,TACTCTTCTGAATTACTCCTTT,0.0347
5,TAGAGATTTCTGATTTTCCTGA,0.353
6,TTAGTAAGTCTAGACAGCCATC,-1.38
7,TTCTTCACTATGACTACCCAAA,-0.98
8,TTTCCTGTCAGTAACTTCCATG,-0.534
9,TTCAGGAGTAACTTCAACCAAA,-0.732
